Screens: PubChem, National Center for Advancing Translational Sciences (NCATS)
SW480 rerep: induces DNA re-replication in SW480 colon adenocarcinoma cells; SW480 DNA re-replication, Hoechst DNA content imaging, 48 h; Potency, µM (titrated, usually from 46.1 µM), without a hit: top-dose re-replication activation, actives largely listed as activators; 1.8% of 340,000 active; AID 624297; note: potency is the fitted concentration of half-maximal effect; % of control where 0% means no effect; nearly all actives have a fitted effect of over 55% in size
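Cells (250 per well) received 23 nL compound or DMSO by pin tool and were kept 48 hr at 37 C, 5% CO2. Nuclei were then stained with Hoechst for 40 min and scanned for DNA content.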
IL1B secr inh: inhibitors of inflammasome signaling (IL-1 beta secretion) | THP-1 LPS/ATP IL-1B secretion, AlphaLISA, 16 h; hits give low values | activity change, % at 57.5 µM | 4.7% of 360,000 active | AID 743279; in the data active = activity change below about -50%; inconclusive = mostly about -30% to -49%; note: % is set by controls: 0 for no effect and ±100 for the full control effect
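Secreted IL-1B measured by AlphaLISA bead assay after 16 h compound exposure of THP-1 cells; compounds (final up to 57.5 uM) added 1 h before LPS (250 ng/mL) and ATP (1.25 mM) stimulation; lower signal means less secretion.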
RORgamma inh: blocks mouse ROR gamma transcriptional activity | P51450 | Drosophila S2 Gal4-RORgamma UAS-luciferase reporter, 20 h | Potency, µM (titrated, usually from 53.6 µM), for the others: at the highest dose activity change, negative = inhibition, actives largely listed as inhibitors | 5.4% of 310,000 active | AID 2551; note: potency is the fitted concentration of half-maximal effect; % is set by controls: 0 for no effect and ±100 for the full control effect; nearly all actives have a fitted effect of over 60% in size
Target sequence (P51450 whole entry, looked up, the tested form may be a part): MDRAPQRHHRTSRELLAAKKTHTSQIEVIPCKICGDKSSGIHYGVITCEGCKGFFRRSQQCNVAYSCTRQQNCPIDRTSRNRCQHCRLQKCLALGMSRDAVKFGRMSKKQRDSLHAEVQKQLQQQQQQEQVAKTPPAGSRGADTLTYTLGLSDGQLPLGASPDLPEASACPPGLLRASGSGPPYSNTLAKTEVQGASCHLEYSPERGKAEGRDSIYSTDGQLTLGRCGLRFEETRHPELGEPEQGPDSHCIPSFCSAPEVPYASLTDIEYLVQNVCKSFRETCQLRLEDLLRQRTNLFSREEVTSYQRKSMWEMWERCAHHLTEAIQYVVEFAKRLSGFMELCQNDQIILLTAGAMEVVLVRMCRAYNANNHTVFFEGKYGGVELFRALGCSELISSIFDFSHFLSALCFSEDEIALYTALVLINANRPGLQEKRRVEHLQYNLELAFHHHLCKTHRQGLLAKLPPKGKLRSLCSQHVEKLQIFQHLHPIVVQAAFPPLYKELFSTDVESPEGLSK
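Luciferase reporter read in Schneider cells carrying Gal4-RORγ (mouse) and UAS-Photinus luciferase; cells given compound 1 h before 700 uM copper sulfate induction, then incubated 20 h at ambient temperature.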
Gal4-VP16 FLuc: inhibits Gal4-VP16 luciferase reporter, ROR gamma counter-screen; AID 2546; Drosophila S2 Gal4-VP16 UAS-luciferase, luminescence, 20 h; Potency, µM (titrated, usually from 53.6 µM), for inactives: at the highest dose activity, negative = inhibition, usual class: inhibitors; 3.5% of 310,000 active;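 note: Gal4-VP16 expression switched on by copper sulfate through the metallothionein promoter; potency is the fitted concentration of half-maximal effect; % is set by controls: 0 for no effect and ±100 for the full control effect; nearly all actives have a fitted effect of over 50% in size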
MCF10A rereplic: inducers of DNA re-replication in MCF 10A breast cells. MCF 10A DNA re-replication, Hoechst nuclear intensity, 48 h. Potency, µM (series often up to 46.1 µM), inactives show top-dose activity, positive = re-replication, usual class: activators. 2.9% of 350,000 active; note: potency is the fitted concentration of half-maximal effect; % of control where 0% means no effect; nearly all actives have a fitted effect of over 50% in size
The depositor's hits bear a star; [ ] = remark or other dose. The list is not random: actives were taken first. Their share in the collection is about 11%. Unless noted, calls come from the whole dose curve; as a rule, active = well fitted curve in the direction sought with a large enough effect; inconclusive = small, poorly fitted or top-dose-only effect, or another doubt; inactive = no such curve, though single readings can be large; an effect the other way counts as inactive or inconclusive.

Results for O=C(NCc1ccco1)C1CC(c2cc(C(F)(F)F)cc(C(F)(F)F)c2)=NO1 (configuration not stated) ?
SW480 rerep: 13µM*; IL1B secr inh: 70; RORgamma inh: 17%; Gal4-VP16 FLuc: -1%; MCF10A rereplic: 6.5µM*

Results for CC(C)n1c(=S)[nH]c2ccccc2c1=O ?
SW480 rerep: inconclusive; IL1B secr inh: 12; RORgamma inh: inconclusive; Gal4-VP16 FLuc: 4µM*; MCF10A rereplic: 13%

How did CCOC(=O)N1CCC(c2cc(=O)n3[nH]c(C)c(-c4ccc(F)cc4)c3n2)CC1 do in these assays?
SW480 rerep: inconclusive; IL1B secr inh: -10; RORgamma inh: 10µM*; Gal4-VP16 FLuc: 13µM*; MCF10A rereplic: -4%

Results for CC(=O)c1cccc(-c2ccnc3c2CC(C(=O)Nc2ccccc2)O3)c1 (configuration not stated) ?
IL1B secr inh: -5

How did COc1ccc(/C=C/C(=O)c2ccc(O)cc2)cc1 do in these assays?
SW480 rerep: inconclusive; IL1B secr inh: -80*; RORgamma inh: 2.5µM*; Gal4-VP16 FLuc: 7.1µM*; MCF10A rereplic: inconclusive

What do the screens show for `CNC(=O)COC(=O)c1ccccc1C(=O)c1ccc(Cl)c([N+](=O)[O-])c1`?
SW480 rerep: 5.8µM*; IL1B secr inh: -107*; RORgamma inh: -36%; Gal4-VP16 FLuc: -27%; MCF10A rereplic: 5.8µM*

How did CN(Cc1ccccc1)c1ccc(C(=O)O)cc1[N+](=O)[O-] do in these assays?
SW480 rerep: -6%; IL1B secr inh: -1; RORgamma inh: -21%; Gal4-VP16 FLuc: -3%; MCF10A rereplic: 0%

How did CC(=C/c1ccccc1)/C=N/NC(=O)c1ccc2nc[nH]c2c1 do in these assays?
SW480 rerep: -1%; IL1B secr inh: -14; RORgamma inh: 9%; Gal4-VP16 FLuc: 8%; MCF10A rereplic: inconclusive

What do the screens show for `CC1=C(C(=O)OCc2ccccc2)C(/C=C/c2ccccc2)NC(=S)N1` (configuration not stated)?
SW480 rerep: 10%; IL1B secr inh: inconclusive; RORgamma inh: inconclusive; Gal4-VP16 FLuc: 5.6µM*; MCF10A rereplic: 23µM*

What do the screens show for `O=C(OCC(=O)c1c[nH]c2ccccc12)c1cc2ccccc2cc1O`?
SW480 rerep: 15%; IL1B secr inh: 13; RORgamma inh: 20%; Gal4-VP16 FLuc: 0%; MCF10A rereplic: 12µM*

How did CCCCCCN(C(=O)CCCCCN1C(=O)NC(c2ccc(-c3ccccc3)cc2)C(C(=O)OCc2ccccc2)=C1C)C(C(=O)NCCCC)C1CCCCC1 (configuration not stated) do in these assays?
RORgamma inh: 15%; Gal4-VP16 FLuc: 0%

What do the screens show for `COc1cccc(CNC(=O)[C@@H]2CCCN2C(=O)[C@H]2CCCCN2C(=O)c2cccs2)c1`?
IL1B secr inh: -8

Results for COc1ccc(Cl)cc1N/C(N)=N/c1nc(C)cc(C)n1 ?
SW480 rerep: -13%; IL1B secr inh: 15; RORgamma inh: 8%; Gal4-VP16 FLuc: 1%; MCF10A rereplic: 10%

How did CCOC(=O)C(=Cc1ccc(OCc2ccc([N+](=O)[O-])cc2)c(OC)c1)C(=O)OCC do in these assays?
SW480 rerep: 4.6µM*; IL1B secr inh: -101*; RORgamma inh: 14µM*; Gal4-VP16 FLuc: inconclusive; MCF10A rereplic: 5.8µM*

What do the screens show for `O=C(O)c1ccc2c(c1)C(=O)N([C@H](Cc1ccc(O)c(O)c1)C(=O)O)C2=O`?
RORgamma inh: -8%; Gal4-VP16 FLuc: -1%

Results for CC1CCCCC1NC(=O)c1ccc(NC2=NC3CS(=O)(=O)CC3S2)cc1 (configuration not stated) ?
SW480 rerep: -14%; IL1B secr inh: -2; RORgamma inh: -15%; Gal4-VP16 FLuc: 4%; MCF10A rereplic: -1%

What do the screens show for `Cc1cc(C)cc(N(CCC#N)C(=O)CSc2ncnc3sccc23)c1`?
SW480 rerep: 12%; IL1B secr inh: inconclusive; MCF10A rereplic: 1%

Results for CN1CCN(C(=O)CCN2C(=O)/C(=C\c3ccc(F)cc3)SC2=S)CC1 ?
SW480 rerep: inconclusive; IL1B secr inh: -99*; MCF10A rereplic: inconclusive

What do the screens show for `COc1ccc(C(=O)OCC(=O)c2ccco2)cc1[N+](=O)[O-]`?
IL1B secr inh: -10
